# LGR2 inh – inhibitors of bursicon-induced Drosophila LGR2 receptor cAMP signaling; HEK293 LGR2, CRE-luciferase, bursicon-stimulated, 4 h; inhibition, % at 9.99 µM; 0.35% of 380,000 active; AID 720647;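 active = drop in luminescence signal, shown as inhibition above about 50% in the replicate tests, limit read from the data, passing the limit was not always enough; inconclusive = probably only some replicates passing the limit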;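 also: agonist challenge used bursicon conditioned medium at about half maximal strength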
# EWS-Fli inh – inhibitors of EWS/Fli oncoprotein transcriptional activity. A673 NR0B1-luciferase reporter, viability-normalised. inhibition, % at 12.6 µM. 0.67% of 350,000 active. AID 651661;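 active = mean inhibition of at least 50% after viability correction, with every replicate also passing that limit; inconclusive = mean reaches 50% but only one of two replicates passes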;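 also: firefly luciferase signal divided by Alamar Blue viability fluorescence both relative to DMSO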
# TWEAK-Fn14 inh – inhibitors of TWEAK-Fn14 interaction signaling. TWEAK-stimulated Fn14 reporter cells, luciferase luminescence, 8 h. inhibition, % at 10 µM. 2% of 360,000 active. AID 1159606; in the data active = inhibition above about 50%
# EBV LMP1 NFkB – Epstein-Barr LMP1 NF-kappaB reporter inhibition. LMP1-induced NF-kappaB luciferase reporter cells, luminescence. inhibition, % at 12.5 µM. AID 504558. 0.69% of 350,000 active; in the data active = inhibition above about 41%; inconclusive = no clear call, values can overlap the other calls;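 also: 0% = neutral control wells and 100% = reference inhibitor control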
# TROY NFkB inh – TROY signaling inhibition | Q293 LMP1-TROYcd NF-kB luciferase reporter, 4 h | inhibition, % at 10 µM | 0.98% of 360,000 active | AID 1347056;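 active = compounds whose plate-normalised and pattern-corrected inhibition of the luciferase reporter signal at the single screening dose is 50% or more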
# Numbers without * were called inactive; ? = inconclusive; . = not tested or not shown; ! = not active in a repeat. An excerpt weighted towards active compounds, which were near 2.5% of everything screened.
SMILES,LGR2 inh,EWS-Fli inh,TWEAK-Fn14 inh,EBV LMP1 NFkB,TROY NFkB inh
O=C(c1ccccc1)N1CC(=O)N2[C@H](CO)[C@@H](c3ccc(C#CCC4CCCC4)cc3)[C@@H]2C1,18,.,.,.,.
COc1ccc(C=C(C(C)=O)C(=O)c2ccccc2)cc1,17,-7,28,.,-2
O=C1NC(Cc2ccccc2)C(=O)N1Cc1cc([N+](=O)[O-])cc2c1OCOC2 (stereo not given),27,-12,-1,55*,-3
CC(=O)Nc1cccc(NC(=O)C2CCCN2C(=O)Nc2cccc(C)c2)c1 (stereo not given),.,.,0,-4,-1
COC(=O)c1ccccc1NC(=S)NC(=O)c1ccc(C)cc1,-3,5,35,-2,-15
Cc1ccc(C(=O)/C=C2\NCC(C)NC2=O)cc1 (stereo not given),54*,.,54*,23,.
CCOc1cc(/C=C(\C#N)C(=O)Nc2cccc(C(=O)O)c2)cc(Br)c1OC(=O)c1ccc(OC)cc1,-6,.,10,-2,62*
C[C@@]12C(=O)Nc3ccccc3C(=O)N1[C@H]1c3cc(Br)ccc3OC[C@@H]1[C@@H]2c1ccccc1,8,56*,24,11,28
Cc1ccccc1S(=O)(=O)N[C@H]1CC[C@@H](CCn2cc(-c3ccccc3)nn2)O[C@@H]1CO,11,10,.,.,.
O=C(CN1C(=O)c2ccccc2S1(=O)=O)c1cccc(Br)c1,38,47,99*,4,80*
Cc1nn(C)cc1NC(=O)C[C@@H]1CC[C@@H]2[C@H](COc3ccc(NC(=O)NC(C)C)cc3C(=O)N2C)O1,12,-3,.,.,.
CO[C@@H]1CN(C)C(=O)c2ccc(NC(=O)C3CCOCC3)cc2OC[C@@H](C)N(CC2CC2)C[C@@H]1C,3,7,.,.,.
CC=Cc1ccc2n(c1=O)C[C@@H]1[C@@H](CO)[C@H](C(=O)NCc3ccccc3F)N(CC)[C@H]21 (mixture of isomers),16,5,.,.,.
COc1cccc(-c2ccc([C@H]3[C@@H](C#N)N(C(=O)c4ccccn4)[C@H]3CO)cc2)c1,4,-1,.,.,.
COc1ccc(-c2c(C)nc3c(-c4ccsc4)cnn3c2N)cc1,-121,-34,32,-30,57*
CC(C)CC#Cc1ccc2c(c1)O[C@@H](CN(C)Cc1cccc(F)c1)[C@H](C)CN([C@@H](C)CO)S2(=O)=O,18,21,.,.,.
Cc1cc2nc(Sc3c([N+](=O)[O-])nc(C)n3Cc3ccccc3)[nH]c2cc1C,15,7,84*,-19,32
COc1ccc(-c2cc(C(F)(F)F)nc(S(C)(=O)=O)n2)cc1,.,.,53*,7,47
Nc1c(-c2ccc3c(c2)OCCO3)oc2ccccc2c1=O,-63,-109,55*,-29,33
Cc1c(C(=O)NN)nn(-c2ccc(Cl)cc2)c(=O)c1C#N,15,25,65*,-3,55*
C=CCOc1c(/C=N\NC(N)=O)cccc1OC,4,6,-4,-2,1
Cc1ccc2nc(-c3ccc(NC(=O)CSc4nccc(=O)[nH]4)cc3)sc2c1,-28,-14,24,-21,51*
Cc1cc(C(=O)COC(=O)c2ccc[nH]c2=O)c(C)n1-c1ccc(F)cc1,25,.,64*,22,70*
COc1cccc(C2c3cc4c(cc3OC(N3CCOCC3)C2C)OCO4)c1O (stereo not given),-9,28,27,-5,1
Cc1ccc(-c2cnc(-c3ccncc3)o2)cc1,.,.,-16,-15,-39
SMILES,LGR2 inh,EWS-Fli inh,TWEAK-Fn14 inh,EBV LMP1 NFkB,TROY NFkB inh
Cc1cc(C)cc(OCC(=O)OCC(=O)Nc2cc(S(=O)(=O)N3CCOCC3)ccc2Cl)c1,28,-1,0,2,4
Cc1cccc(C)c1NC(=O)NCc1ccco1,-3,-12,18,-3,-2
C[C@@H]1CCCCO[C@H](CN(C)Cc2ccc(C(=O)O)cc2)[C@H](C)CN([C@@H](C)CO)C(=O)c2cc(NC(=O)Nc3ccc4c(c3)OCO4)ccc2O1,-1,-10,.,.,.
N#Cc1c2ccc([N+](=O)[O-])cc2[n+]([O-])n1-c1ccccc1,12,62*,17,50*,-4
CCOc1cc(/C=C/C(=O)Nc2ccc(C(=O)NCCN(CC)CC)cc2)ccc1OCC(C)C,103*,55*,-28,-19,-8
O=C(Cc1ccccc1)Nc1ncnc2c1C(c1ccccc1)c1c(ccc3ccccc13)O2 (stereo not given),0,17,51*,13,39
COCC#Cc1cnc2c(c1)C(=O)N([C@@H](C)CO)C[C@@H](C)[C@@H](CN(C)Cc1ccccc1F)O2,-6,2,.,.,.
COc1ccc(C(=O)Nc2ccc3ccccc3c2)cc1,74*,61*,72*,-4,32
Cc1cccc(C(=O)N2CCCC(Nc3ccc(C)c(C)c3)C2)n1 (stereo not given),16,.,5,2,-4
Cc1ccc2nc(-c3ccc(NC(=O)CCS(=O)(=O)c4ccccc4)cc3)sc2c1,-57,70*,17,22,-12
C[C@H](CO)N1C[C@H](C)[C@H](CN(C)Cc2ccc(C(F)(F)F)cc2)OCCCC[C@H](C)Oc2ccc(NC(=O)CCCN(C)C)cc2C1=O,18,68*,.,.,.
COc1ccc(OC)c(C2=CC(=O)C[C@H](c3ccc4c(c3)OCO4)C2)c1,3,66*,7,5,22
N#Cc1nc(COc2ccccc2F)oc1NCCc1ccccc1,.,.,9,-29,-51
CO[C@H]1CN(C)C(=O)c2cc(NC(=O)c3ccccc3F)ccc2OC[C@@H](C)N(C(C)=O)C[C@H]1C,0,0,.,.,.
COc1ccc2nc(Nc3nc(CSc4nc5ccccc5[nH]4)cc(=O)[nH]3)nc(C)c2c1,87*,.,91*,-25,58*
CS(=O)c1nc(-c2ccc(Br)cc2)cc(-c2ccccc2)c1C#N (stereo not given),97*,16,56*,13,74*
COc1ccc(-c2ccc(-c3cc(=O)oc4cc(OC)c(OC)c(OC)c34)cc2)cc1F,0,-37,-5,16,-11
O=C1C=CCCN1C(=O)/C=C/c1cccc(C(F)(F)F)c1,.,62*,.,.,.
CCOC(=O)c1sc(NC(=O)Nc2ccccc2Cl)cc1C,15,.,70*,-95,69*
COc1ccc(NC(=O)c2oc3ccccc3c2NC(=O)c2ccco2)c(OC)c1,.,.,46,16,-9
O=C(COC(=O)c1cccc(N2C(=O)C3CC=CCC3C2=O)c1)c1ccccc1 (stereo not given),-16,0,-6,5,-31
COc1ccccc1CNc1nc(NCc2ccccc2SC)c2sccc2n1,19,27,90*,.,55*
O=C(C1CCCCC1)N1CC2(C1)[C@@H](c1ccccc1)[C@@H](CO)N2C(=O)NC1CCCC1,-11,-2,.,.,.
C=C1C(=O)OC2C=C(CO)C3OC3C3OC3(C)CC(OC(=O)/C(=C/C)COC(C)=O)C12 (stereo not given),21,37,83*,70*,3
COC(=O)C12OCC34C(CC5C(C)=C(O)C(=O)CC5(C)C3C(O)C1O)OC(=O)C(OC(=O)C=C(C)C)C24 (stereo not given),100*,44,95*,85*,85*
C[C@H](CO)N1C[C@H](C)[C@@H](CN(C)Cc2ccc(-c3ccccc3)cc2)Oc2c(NC(=O)C3CC3)cccc2C1=O,11,-1,.,.,.
